Laboratory results reported in PubChem BioAssay AID602376 (Johns Hopkins Ion Channel Center, 2012).
Measured potencies and affinities stand elsewhere. Results filed as inconclusive are left out. The source made the active and inactive calls.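 How the source made its calls: active means raises choline transporter activity at one or more tested doses and gives a fitted dose-response curve; inconclusive means no clear call, values can overlap the other calls; inactive means no choline transporter activation at any dose, or no curve.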

Molecular target: High affinity choline transporter 1 (Homo sapiens) (UniProt Q9GZV3)
Assay: human choline transporter potentiators, potency – cell-based, 10-point CRC, membrane potential dye, dose response (AID 602376)
Conditions: HEK293-CHT, choline-induced membrane potential dye, cells express CHT LV-AA mutant; series mostly up to 67 µM

Chain of High affinity choline transporter 1 (Homo sapiens) (Q9GZV3 whole entry, looked up): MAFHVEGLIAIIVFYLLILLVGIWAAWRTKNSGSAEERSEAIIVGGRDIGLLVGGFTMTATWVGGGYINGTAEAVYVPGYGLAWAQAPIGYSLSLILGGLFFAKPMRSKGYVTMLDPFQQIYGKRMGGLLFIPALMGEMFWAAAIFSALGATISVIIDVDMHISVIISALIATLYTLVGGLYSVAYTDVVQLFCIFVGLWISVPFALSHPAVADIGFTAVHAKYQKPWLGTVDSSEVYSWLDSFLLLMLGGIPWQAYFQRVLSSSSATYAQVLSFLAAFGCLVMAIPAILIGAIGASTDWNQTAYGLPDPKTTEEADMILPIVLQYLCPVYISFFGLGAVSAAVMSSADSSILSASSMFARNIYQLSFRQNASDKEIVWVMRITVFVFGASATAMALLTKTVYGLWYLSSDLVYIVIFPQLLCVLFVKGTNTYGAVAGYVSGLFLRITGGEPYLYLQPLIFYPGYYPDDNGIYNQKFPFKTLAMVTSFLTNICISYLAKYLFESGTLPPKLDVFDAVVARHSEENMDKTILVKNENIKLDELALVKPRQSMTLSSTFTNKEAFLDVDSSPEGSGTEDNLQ

outcome, inactive:
CCOC(=O)c1sc2nc(SCC#N)n(CCCN3CCCC3=O)c(=O)c2c1C
CCOc1cc(NC(=O)c2ccco2)c(OCC)cc1NC(=O)c1ccco1
FC(F)(F)COc1nc(OCC(F)(F)F)nc(N2CCN(c3ccccc3)CC2)n1
CCOC(=O)c1c(CSc2ccsc2)n(C)c2cc(Br)c(O)c(CN(C)C)c12
COc1ccccc1C1CC(c2ccc(Cl)cc2)Nc2ncnn21 (configuration not stated)
O=C(c1ccco1)N(CCC(c1ccccc1)c1ccco1)Cc1ccccc1 (configuration not stated)
O=C(NCC(c1ccco1)N1CCc2ccccc2C1)c1cccc(F)c1 (configuration not stated)
Cn1c(=O)c(=O)n(C)c2cc(S(=O)(=O)N3CCC(N4CCCCC4)CC3)ccc21
COC(=O)C1=C(C)N(Cc2ccccc2)C(=NCC(C)C)N[C@H]1c1ccccc1
CCc1cc2c(N3CCN(c4ccccc4)CC3)ncnc2s1
CCOC(=O)C1(Cc2ccccc2C(F)(F)F)CCN(Cc2ccon2)CC1
CC(C)CN(C(=O)CSc1nnc(-c2cccs2)n1N)c1c(N)n(Cc2ccccc2)c(=O)[nH]c1=O
Cc1ccccc1OCc1n(CC(=O)OC2CC(C)CCC2C(C)C)c2ccccc2[n+]1C (configuration not stated)
Cc1nc(N(C)Cc2ccccc2)c2c(C)c(C)sc2n1
CC(Sc1nnc(-c2ccc(Cl)cc2Cl)n1Cc1ccccc1)C(=O)Nc1nccs1 (configuration not stated)
Cc1cc(N2CCN(Cc3cn(C)nc3-c3ccccc3F)CC2)cc(C)n1
Cc1ccc(S(=O)(=O)c2nc(-c3ccco3)oc2SC(C)C)cc1
